Hits are enriched below; roughly 10% of the tested compounds scored in any of these assays.
PNC inhibitor – inhibitors of perinucleolar compartment assembly. PC3M PTB-GFP, PNC prevalence imaging, 16 h; active compounds read low. 140,000 tested, 3.1% active. activity change (PNC), negative = inhibition, % at 10 µM. AID 2417;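 active = readout at or below -70, meaning at least 70% loss of cells showing the perinucleolar compartment, a nuclear body marking cancer cells; inconclusive = readout between -30 and a set limit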;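 note: plate controls were DMSO wells for no effect and camptothecin positive control wells for full effect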
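PC3M cells stably expressing PTB-GFP, 750–1000 cells/well, treated 16 h at 37 °C with compound (23 nl of library stock), in duplicate. After paraformaldehyde fixation and Hoechst stain, imaged at 20x; PNC prevalence scored by image analysis.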
HPGD inh – inhibitors of human 15-hydroxyprostaglandin dehydrogenase (HPGD); purified HPGD, NADH fluorescence kinetic, PGE2 substrate; 150,000 tested, 4.3% active; P15428; Potency, µM, inactives show top-dose activity change, negative = inhibition, actives largely listed as inhibitors; note: potency is the fitted concentration of half-maximal effect
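20 nM HPGD preincubated 15 min at room temperature with compound in 50 mM Tris-HCl pH 8, 0.01% Tween 20. Started with 1 mM NAD+ and 30 uM prostaglandin E2; NADH fluorescence (360/450 nm) read 5 times over 30-s intervals, last minus first.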
12-hLO inh – blocks human 12-lipoxygenase activity; P18054; purified 12-hLO, xylenol orange hydroperoxide absorbance; Potency, µM (doses to about 57.1 µM), for inactives: top-dose activity change, negative = inhibition, most hits filed as inhibitors; 150,000 tested, 0.12% active; AID 1452; active = well fitted inhibition curve with a large enough effect; inconclusive = small, poorly fitted or top-dose-only effect; note: potency is the fitted concentration of half-maximal effect; nearly all actives have a fitted effect of over 55% in size
Target sequence (P18054 whole entry, looked up): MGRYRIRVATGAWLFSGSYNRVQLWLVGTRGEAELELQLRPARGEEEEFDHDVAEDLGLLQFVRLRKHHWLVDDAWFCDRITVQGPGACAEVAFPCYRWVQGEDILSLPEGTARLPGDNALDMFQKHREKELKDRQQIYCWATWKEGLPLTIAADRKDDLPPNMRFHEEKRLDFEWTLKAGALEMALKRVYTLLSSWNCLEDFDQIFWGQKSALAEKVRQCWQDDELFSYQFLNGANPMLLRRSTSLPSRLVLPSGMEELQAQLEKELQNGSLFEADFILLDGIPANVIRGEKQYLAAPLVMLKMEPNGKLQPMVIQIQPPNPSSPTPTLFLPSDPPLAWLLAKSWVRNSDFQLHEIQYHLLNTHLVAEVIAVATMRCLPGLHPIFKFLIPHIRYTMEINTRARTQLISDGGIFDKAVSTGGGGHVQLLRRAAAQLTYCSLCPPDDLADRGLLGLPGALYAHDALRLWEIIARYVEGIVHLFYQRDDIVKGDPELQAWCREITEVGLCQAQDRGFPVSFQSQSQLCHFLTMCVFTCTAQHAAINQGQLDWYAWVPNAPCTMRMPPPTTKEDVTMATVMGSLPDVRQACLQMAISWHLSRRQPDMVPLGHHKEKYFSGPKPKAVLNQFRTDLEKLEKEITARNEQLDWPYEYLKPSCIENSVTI
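Lipoxygenase turnover measured by absorbance at 573 and 405 nm after Fe-XO development. Human 12hLO 150 nM, arachidonate 40 uM, pH 7.0 Hepes buffer with detergent; 15 min compound preincubation, 30 min reaction.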
ALDH1A1 inh – blocks purified human ALDH1A1 activity; P00352; Purified ALDH1A1, NADH fluorescence, propionaldehyde substrate; Potency, µM (titrated, usually from 75.3 µM), without a hit: at the top dose activity, negative = inhibition, most hits filed as inhibitors; 220,000 tested, 7.3% active; AID 1030;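 note: potency is the fitted concentration of half-maximal effect; plate controls were no enzyme wells and a reference inhibitor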
Lamin A splicing – modulators of lamin A splicing. HeLa LMNA splicing GFP/RFP minigene ratio, 48 h. Potency, µM (series often up to 46.1 µM), without a hit: at the highest dose ratio change, negative = inhibition, hits mostly inhibitors. 200,000 tested, 0.01% active; active = well fitted inhibition curve with a large enough effect in the signal ratio, with a control signal flat, not every such curve was filed as active; inconclusive = small, poorly fitted or top-dose-only effect, or effect the other way, or a change in a side signal; the % refers to the signal ratio; note: potency is the fitted concentration of half-maximal effect
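Read-out is the ratio of GFP to DsRed2 object intensity, acquired by 488 nm laser-scanning cytometry on HeLa lamin A-EGFP minigene reporter cells. Compound incubation 48 hrs at 37 °C in Opti-MEM with 2% FBS; DMSO 0.5% final.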
Starred values were filed as active, the others as inactive; ? = inconclusive; / = no result shown; ! = not confirmed by another sample; [ ] = another dose, or the depositor's remark. Unless noted, calls come from the whole dose curve; as a rule, active = well fitted inhibition curve with a large enough effect (not every such curve was filed as active); inconclusive = small, poorly fitted or top-dose-only effect, or another doubt; inactive = no such curve, though single readings can be large or run the other way. Unless noted, % is set by controls: 0 for no effect and ±100 for the full control effect.

SMILES | PNC inhibitor | HPGD inh | 12-hLO inh | ALDH1A1 inh | Lamin A splicing
CSc1cccc(NC(=O)Cc2ccccc2[N+](=O)[O-])c1 | / | / | / | 35µM* | /
COc1ccc(C=O)cc1COc1ccc(Cl)cc1[N+](=O)[O-] | 57 | 0% | 2% | 2% | ?
CS(=O)(=O)c1ccc2nc(NC(=O)c3ccc(S(=O)(=O)NCC4CCCO4)cc3)sc2c1 (configuration not stated) | / | / | / | -4% | /
CCOC(=O)c1cccc(NS(=O)(=O)c2ccc(-c3coc(C)n3)cc2)c1 | / | / | / | / | -8%[46 µM]
CN(C)c1ccc(/C=N/NC(=O)c2cccc(C(=O)N/N=C/c3ccc(N(C)C)cc3)n2)cc1 | / | / | / | 2% | ?
O=C(Nc1cccc(-c2cnc3ccccc3n2)c1)c1ccco1 | 46 | -23% | 1% | 25µM* | -14%
CC1CN(S(=O)(=O)c2cccc(C(=O)OCC(=O)Nc3ccc4c(c3)OCO4)c2)CC(C)O1 (configuration not stated) | -2 | -6% | -6% | 11µM* | 8%
COc1ccc(-c2nc3cnc(Nc4cccc(OC)c4)nc3n(C3CC3)c2=O)cc1 | / | / | / | 1% | ?
COc1ccc(-c2nc3scc(CCNS(=O)(=O)c4ccccc4F)n3n2)cc1 | / | / | / | / | -10%[46 µM]
CCCCS/C(=C(/C#N)C(N)=O)c1cc2c([nH]1)CCCC2 | 76 | ? | ? | 14µM* | ?
CCn1cc(CNC(=O)c2cccc([N+](=O)[O-])c2)cn1 | 26 | -1% | -1% | 25% | -2%
Cc1ccc(N2C(=O)CCSC23C(=O)N(Cc2ccc(F)cc2)c2ccccc23)cc1 (configuration not stated) | / | / | / | / | -6%[46 µM]
Cc1ccccc1CSCCC(=O)NCCC1=CCCCC1 | 41 | 13µM* | -7% | -37% | -14%
COc1ccc(N2CCN(C(=O)CN3C(=O)CSc4c3c(C)nn4-c3ccccc3)CC2)cc1 | / | / | / | / | -2%[46 µM]
CC(C)(C)n1cnc2cc(NS(=O)(=O)c3ccccc3)ccc21 | ? | ? | -2% | -1% | -17%
c1ccc2[nH]c(CN3CCCCCC3)nc2c1 | 15 | -17% | -3% | -4% | 13%
CCc1nnc(NS(=O)(=O)c2ccc(N/C=C\C(=O)c3ccc(C)cc3)cc2)s1 | -7 | 25µM* | -24% | ? | 21%
O=C(Nc1ccc(-c2nnc3n2CCCCC3)cc1)c1cnccn1 | -18 | 10µM* | -4% | 3% | 4%
COc1ccc(CNC(=O)C2CCN(c3nc4ccccc4[nH]3)CC2)cc1OC | / | / | / | / | 4%[46 µM]
CC(C)(C)C1CCC2(CC1)NC(=S)N(c1ccccc1)N2 (configuration not stated) | 169 | 11µM* | -23% | ? | 14%
Cn1c(=O)c(CCc2ccccc2)nc2cnc(N3CCOCC3)nc21 | / | / | / | ? | -2%
CC(C)[C@H](NC(=O)c1ccccc1)C(=O)OCC(=O)c1ccc2c(c1)NC(=O)CO2 | 2 | -24% | -9% | 1.1µM* | -10%
CCCc1[nH]nc2c1C(c1cccc(OC)c1)C(C#N)=C(N)O2 (configuration not stated) | 33 | -1% | -7% | 20µM* | -5%
CCCOc1ccc(-c2nc[nH]c2[N+](=O)[O-])cc1 | / | / | / | 7% | ?
Cc1ccc(C(=O)c2ccc([N+](=O)[O-])cc2)cc1C | 4 | -18% | -8% | ? | 12%
SMILES | PNC inhibitor | HPGD inh | 12-hLO inh | ALDH1A1 inh | Lamin A splicing
Cc1nc2ccccc2n1/C(=N/S(=O)(=O)c1ccc(Br)cc1)c1ccccc1 | -100* | -11% | 12% | -4% | -3%
S=c1[nH]nc(Cc2cccc3ccccc23)n1-c1ccccc1 | 41 | 14µM* | ? | ? | -20%
CCc1ccc(-c2cn3c(n2)sc2cc(C(=O)NCCc4ccc(OC)cc4OC)ccc23)cc1 | / | / | / | / | 7%[46 µM]
CC(=O)O[C@H]1C2OC(=O)C(C)=C2[C@@H]2OC(=O)[C@]3(CCC4OC41C)OC23 (some centres not stated) | -119* | -7% | -2% | 0% | 10%
COC(=O)c1c(CSc2ccc(Cl)cc2)noc1C(=O)NCc1ccco1 | 0 | 22µM* | -18% | ? | ?
O=C(O)C1CC=CCC1C(=O)Nc1ccc(Oc2ccc(Cl)cc2)cc1 (configuration not stated) | ? | -11% | -4% | 1.4µM* | ?
Cc1cc(C)cc(NC(=O)c2ccc([N+](=O)[O-])o2)c1 | / | / | / | -3% | ?
CCCCOc1cc(C(=O)NCCN(CC)CC)c2ccccc2n1 | -115*! | -26% | -7% | 1% | ?
Cc1ccc2nc(-c3ccccc3O)c(Nc3ccc4c(c3)OCCO4)n2c1 | -113* | ? | 0% | ? | -5%
Cc1cccc(N2C(S)=C(C#N)C(=O)NC2c2cccs2)c1 (configuration not stated) | -84* | -12% | 3% | -2% | -7%
CC(=O)c1cccc(NC(=O)c2ccc(NS(C)(=O)=O)cc2)c1 | -119* | 13µM* | -6% | 10% | -4%
Cc1noc(C)c1C(=O)N1CCC[C@@]2(CCN(C(=O)Nc3cccc(C#N)c3)C2)C1 | / | 2% | 5% | 4% | /
CC(=O)c1cccc(S(=O)(=O)N2CCCC(c3nc(-c4ccc(C)o4)no3)C2)c1 (configuration not stated) | -12 | -27% | -8% | 10µM* | ?
Cc1ccc(/C=C2/C(=O)c3ccc(C(=O)O)cc3C2=O)o1 | / | / | / | 7.1µM* | -2%[46 µM]
N=C(N)S/C=C\C(=O)O | / | 35µM* | -1% | 7.9µM* | /
O=S(=O)(c1ccc(S(=O)(=O)N(Cc2cccs2)CC2CCCO2)cc1)N1CCCCC1 (configuration not stated) | ? | -4% | 1% | 7.9µM* | -13%
O=c1cc(NCCc2ccccc2)c2ccccc2o1 | / | / | / | -7% | -2%[46 µM]
Cc1ccc(S(=O)(=O)N2CCN(CC(=O)N/N=C\c3ccc(Cl)c([N+](=O)[O-])c3)CC2)cc1 | -6 | -2% | -12% | 8.9µM* | -7%
COc1ccc(N2CCN(C(=S)Nc3cccc(C)c3)CC2)cc1 | -5 | -7% | -2% | 21% | 1%
Cc1ccc(NC(=O)Cn2cccc2)c(C)c1 | 28 | 2.2µM* | 9% | -1% | 10%
CCN1C(=O)c2cccc3c(NC(=O)C4CCCCC4)ccc1c23 | ? | / | -2% | 4µM* | ?
COc1ccc(N(CC(=O)N2CCN(c3ccc(Cl)cc3)CC2)S(=O)(=O)c2c(C)n[nH]c2C)cc1 | / | / | / | 3% | /
COc1ccc2c(c1)O[C@@H](c1cccc(C(F)(F)F)c1)[C@H](OC(=O)NCCOc1ccccc1)C2=O | / | -7% | / | 13% | /
Cc1ccc(-n2ncc(C(=O)NCCCN3CCc4ccccc4C3)c2C2CCN(C(=O)OC(C)(C)C)CC2)cc1C | / | / | / | / | -15%[46 µM]
COc1ccccc1NC(=O)NCc1ccc2c(c1)OCO2 | -14 | -14% | 5% | 13% | -11%
